What all share (conditions): concentration: 10 µM; 24 h
Test [1] concerns HCC1569. Nature of the test: cell number relative to DMSO (% of DMSO); higher = more cells (less growth inhibition / toxicity). The method, boiled down: (§1)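 Cells were seeded at 800 per well in 384-well plates with RPMI containing 10% FBS; both HCC1569 and TDF lines were used. Compounds were added at 10 µM for 24 h at 37 °C, in triplicate, before fixation in 3.7% formaldehyde and staining with a rabbit anti-H1.0 antibody, an AlexaFluor 647 secondary and DAPI. H1.0 nuclear intensity or cell number is reported as percent of the plate control using the median of replicates, and HCC1569 values were smoothed for positional effects.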

The test system of test [2] is TDF. The test is described as above. In short, it runs like this:
as §1

Test [3] deals with TDF. Nature of the test: H1.0 immunofluorescence intensity relative to DMSO (% of DMSO); higher = stronger H1.0 induction, active = 120 or more. In short, it runs like this: as §1
Test [4] concerns HCC1569. Nature of the test: H1.0 immunofluorescence intensity relative to DMSO (% of DMSO); higher = stronger H1.0 induction, active = 140 or more. The method, boiled down:
as §1

Structures are written as SMILES. ± gives the standard deviation of the averaged measurements.
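Wherever H1.0 immunofluorescence intensity relative to DMSO is given: TDF is a line of transformed human dermal fibroblasts of mesenchymal origin.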
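Wherever cell number relative to DMSO is given: TDF denotes transformed human dermal fibroblasts of mesenchymal origin.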

In the case of `O=C(Nc1nc2ccccc2n1CCN1CCOCC1)c1cccc([N+](=O)[O-])c1` [IRAK-1/4 Inhibitor], the cell number in the test on HCC1569 [1] was determined as 98.2; in the test on TDF [2], 104. Further, the H1.0 immunofluorescence intensity with TDF [3] was 91.2 (inactive); in the test on HCC1569 [4] it was 117 (inactive).

In the case of `CC(C)(C)c1ccc(S(=O)(=O)Nc2ccc(-n3ccnc3)cc2)cc1` [Stem-Cell Factor/c-Kit Inhibitor, ISCK03], the cell number was determined as 100 in the test on HCC1569 [1] and 102 in the test on TDF [2]. Also, the H1.0 immunofluorescence intensity was 103 (inactive) in the test on TDF [3] and 99.6 (inactive) in the test with HCC1569 [4].

As for `CC(CS)C(=O)N1CCCC1C(=O)O` (stereo unspecified) [Captopril], the figures for the cell number in the test with HCC1569 [1] and in the test on TDF [2] were 98.4 ± 2.9 and 93.4 ± 4.1, respectively. Further, the H1.0 immunofluorescence intensity was 97.6 (inactive) in the test on TDF [3] and 96.7 (inactive) in the test on HCC1569 [4].

Take `Oc1ccc(O)cc1` [Hydroquinone]: the values for the cell number with HCC1569 [1] and in the test on TDF [2] were 74.9 ± 1.1 and 76.8 ± 3.5, respectively. Besides, the H1.0 immunofluorescence intensity is 97.3 (inactive) in the test on TDF [3] and 118 (inactive) in the test with HCC1569 [4].

Consider `Cc1onc(-c2ccccc2)c1C(=O)NC1C(=O)N2C1SC(C)(C)C2C(=O)[O-]` (stereo unspecified) [Oxacillin], for which the cell number in the test with HCC1569 [1] is 99.8; in the test on TDF [2], 105. In addition, the values for the H1.0 immunofluorescence intensity with TDF [3] and with HCC1569 [4] were 91.4 (inactive) and 111 (inactive), respectively.

`CCOC(=O)[C@H](CCc1ccccc1)N[C@@H](C)C(=O)N1CCC[C@H]1C(=O)O.O=C(O)C=CC(=O)O`: the cell number stood at 102 in the test on HCC1569 [1] and 99.6 in the test with TDF [2]. The H1.0 immunofluorescence intensity in the test on TDF [3] is 91 (inactive); with HCC1569 [4], 100 (inactive).

In the case of `CC(C)(C)n1nc(-c2ccc(Cl)cc2)c2c(N)ncnc21`, the figures for the cell number in the test on HCC1569 [1] and in the test on TDF [2] were 67.2 and 107, respectively. Also, the H1.0 immunofluorescence intensity is 99.8 (inactive) in the test with TDF [3] and 182 (active) in the test on HCC1569 [4].

Turning to `CCCCCCCCC=CCCCCCCCCCCCCCC(=O)O` [15(Z)-Tetracosenoic acid], the cell number in the test on HCC1569 [1] came out at 103; in the test with TDF [2], 98.8. Also, the H1.0 immunofluorescence intensity in the test with TDF [3] was 94.8 (inactive); with HCC1569 [4] it was 99.1 (inactive).

For the molecule `N[C@H](C(=O)O)c1cc(O)cc(O)c1` [(S)-3,5-Dihydroxyphenylglycine], the cell number in the test with HCC1569 [1] is 101; in the test on TDF [2], 105. The H1.0 immunofluorescence intensity is 96.4 (inactive) in the test on TDF [3] and 97.4 (inactive) in the test with HCC1569 [4].
